Assay [1] is described as follows: CLD_ACTIN_24hr: CellzDirect (CLD) Gene Expression Assay for Baseline Control (Actin) at 24 hours (AID 2283670). In short, it runs like this:
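Primary human hepatocytes dosed over multiple concentrations with 0.2% DMSO vehicle; actin mRNA measured at 24 h by qNPA chemiluminescence. Background control endpoint, fitted as gain of signal versus DMSO.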

Read-out in assay [2]: Cytochrome P450 2B6 (Homo sapiens) (UniProt P20813)
Briefly: CLD_CYP2B6_6hr: CellzDirect (CLD) Gene Expression Assay for xenobiotic metabolism (CYP2B6) at 6 hours (AID 2283677).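 Further: actives raise CYP2B6 transcript above DMSO baseline so AC50 marks an inducer.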 In short, it runs like this: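 Primary human hepatocytes dosed with chemicals at multiple concentrations, vehicle 0.2% DMSO; CYP2B6 mRNA induction measured 6 h after dosing by quantitative nuclease protection assay with chemiluminescence, gain of signal fitted relative to DMSO.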

The nature of assay [3]: CCTE_Padilla_ZF_144hpf_TERATOSCORE: (Legacy) CCTE's 144 Hour Post-fertilization zebrafish Assay Teratoscore, Padilla Lab (AID 2283679; active means hit-call score of the fitted dose curve at least 0.9, where 1 is the maximum; inactive means score below 0.9;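 on AC50: zebrafish embryos with chorions exposed by immersion from 6-8 hpf to 5 dpf with daily renewal; teratogenicity score from eye scoring of death hatching and malformations at 144 hpf; higher score means more developmental defects relative to DMSO baseline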). In short, it runs like this: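 Larvae scored by eye at 144 hpf for death, hatching and malformations after a day in clean Hanks'. Before that, daily-renewed exposure at 80 uM (0.4% DMSO, 26C) from roughly 6-8 hpf through 5 dpf, 4 embryos per chemical.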

Read-out in assay [4]: HMG-CoA synthase (HMGCS2), HMGCS2 (gene 3158)
Briefly: CLD_HMGCS2_6hr: CellzDirect (CLD) Gene Expression Assay for HMG-CoA synthase (HMGCS2) at 6 hours (AID 2283682).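 Further: actives raise HMGCS2 transcript above the 0.2% DMSO vehicle baseline.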 In short, it runs like this:
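Primary human hepatocytes dosed daily with fresh chemical, 0.2% DMSO vehicle; HMGCS2 mRNA measured at 6 h by qNPA chemiluminescence. Gain of signal fitted against DMSO; cytotoxicity flagged from phase-contrast morphology.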

Read-out in assay [5]: ABC Transporter (ABCB1), ABCB1 (gene 5243)
As to the kind of experiment: CLD_ABCB1_24hr: CellzDirect (CLD) Gene Expression Assay for ABC Transporter (ABCB1) at 24 hours (AID 2283684). In short, it runs like this: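 Primary human hepatocytes, two donor preparations, dosed daily with fresh solutions; vehicle 0.2% DMSO; harvested at 24 h. ABCB1 mRNA measured by quantitative nuclease protection assay (chemiluminescence); morphology-based cytotoxicity annotated.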

Read-out in assay [6]: Cytochrome P450 2B6 (Homo sapiens) (UniProt P20813)
Briefly: CLD_CYP2B6_24hr: CellzDirect (CLD) Gene Expression Assay for xenobiotic metabolism (CYP2B6) at 24 hours (AID 2283686). Put shortly: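 Primary human hepatocytes dosed daily for two days with fresh solutions, harvested at 24 hours; mRNA induction quantified by qNPA chemiluminescence, gain of signal vs 0.2% DMSO vehicle. Cytotoxicity annotated from phase-contrast morphology.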

Read-out in assay [7]: Cytochrome P450 (CYP24A1_1), CYP24A1 (gene 1591)
As to the kind of experiment: LTEA_HepaRG_CYP24A1_1: Life Technologies and Expression Analysis (LTEA) Assay for Cytochrome P450 (CYP24A1_1) using HepaRG (AID 2283671; active means hit-call score of the fitted dose curve at least 0.9, where 1 is the maximum; inactive means score below 0.9). The settings on record: mRNA level, 48 h; actives raise or lower the signal. Put shortly: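 In this test, gene induction or suppression of CYP24A1 in human HepaRG liver cells is measured by qRT-PCR after 48 h chemical treatment (eight concentrations, maximum 100 uM). Values are fitted bidirectionally relative to DMSO.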

Read-out in assay [8]: ABC Transporter (ABCB11), ABCB11 (gene 8647)
Briefly: CLD_ABCB11_24hr: CellzDirect (CLD) Gene Expression Assay for ABC Transporter (ABCB11) at 24 hours (AID 2283674; active means hit-call score of the fitted dose curve at least 0.9, where 1 is the maximum; inactive means score below 0.9). In short, it runs like this:
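Primary human hepatocytes were dosed daily for two days, with 0.2% DMSO vehicle. ABCB11 mRNA induction was measured at 24 hours by quantitative nuclease protection assay with chemiluminescence. Gain of signal was fitted relative to DMSO.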

Read-out in assay [9]: Glyceraldehyde-3-phosphate dehydrogenase (Homo sapiens) (UniProt P04406)
As to the kind of experiment: CLD_GAPDH_6hr: CellzDirect (CLD) Gene Expression Assay for Baseline Control (Glyceraldehyde 3-phosphate dehydrogenase) at 6 hours (AID 2283681).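 Further: active means increased signal relative to DMSO vehicle.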 Put shortly: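 Primary human hepatocytes from two donor preparations, dosed at multiple concentrations with 0.2% DMSO vehicle; GAPDH mRNA measured 6 h after dosing by chemiluminescent quantitative nuclease protection assay (qNPA) on denatured lysates. Serves as background control; cytotoxicity annotated by morphology.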

Molecules are shown by their SMILES. Records with an inconclusive call do not appear. Active and inactive are the calls of the source. How the source made its calls, unless noted: active means hit-call score of the fitted dose curve at least 0.9, where 1 is the maximum; inconclusive means response in the unintended direction; inactive means score below 0.9.

Chain of Glyceraldehyde-3-phosphate dehydrogenase (Homo sapiens) (P04406 whole entry, looked up): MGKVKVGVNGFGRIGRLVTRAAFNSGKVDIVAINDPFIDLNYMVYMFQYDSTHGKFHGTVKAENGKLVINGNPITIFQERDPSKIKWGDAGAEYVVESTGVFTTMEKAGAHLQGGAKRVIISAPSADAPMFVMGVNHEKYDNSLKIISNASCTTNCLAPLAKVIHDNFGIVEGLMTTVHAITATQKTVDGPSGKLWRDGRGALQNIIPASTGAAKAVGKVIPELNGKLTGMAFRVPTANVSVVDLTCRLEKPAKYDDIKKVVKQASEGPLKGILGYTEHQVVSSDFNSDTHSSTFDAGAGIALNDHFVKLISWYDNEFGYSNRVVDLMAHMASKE

One may read the AC50 as the concentration giving half of the maximal activity seen. As to `CSC(=O)c1cccc2nnsc12`, the compound was called inactive in [1], in assay [2], in assay [4], in assay [5] and in [6]. In addition, in assay [3], the AC50 was 12.7 µM (active).
Take `COC(=O)c1ccccc1C(=O)O`: the outcome in assay [1], in [7], in assay [8], in [2], in assay [3] and in assay [9] was inactive. For the same compound, the call in [4] and in assay [5] was inactive.
`CCCOC(=O)c1ccc(C(=O)OCCC)nc1`: the call in assay [1], in [8], in [9], in assay [4] and in [5] was inactive. The concentration at half-maximal activity (AC50) in assay [3] was 1.7 µM (active).
As for `CCCCCCC(C)OC(=O)COc1nc(F)c(Cl)c(N)c1Cl` (centres undefined), the compound was classed as inactive in assay [1], in [7], in assay [2], in assay [9] and in assay [6]. In assay [3], the half-maximal activity concentration (AC50) was 46.9 µM (active).
Take `C#C[C@]1(O)CC[C@H]2[C@@H]3CCC4=CC(=O)CC[C@@H]4[C@H]3CC[C@@]21CC`: the outcome in assay [3] was inactive.
With `CC(=O)[C@H]1CC[C@H]2[C@@H]3CCC4=CC(=O)CC[C@]4(C)[C@H]3CC[C@]12C`, in [3], the concentration at half-maximal activity (AC50) was 8.03 µM (active).
Regarding `CCC(O)=C1C(=O)CC(C(=O)O)CC1=O` (centres undefined), the compound was classed as inactive in [8], in [3], in assay [9], in assay [4] and in assay [5].
For the compound `O=C(c1ccccc1)C1CCCCC1`, the result in [3] was inactive.
As for `COC(=O)c1cccc(C)c1S(=O)(=O)NC(=O)Nc1nc(OCC(F)(F)F)nc(N(C)C)n1`, the AC50 in [2] is 8.96 µM (active); in assay [6], 4.98 µM (active). Also, the compound was classed as inactive in assay [3] and in [5].
For the compound `S=C([S-])NCCNC(=S)[S-].[Mn+2]`, the compound was classed as inactive in assay [7], in assay [9], in [4] and in [5]. In addition, the concentration at half-maximal activity (AC50) in [3] is 1.04 µM (active).
Regarding `COC(=O)CSc1cc(N=c2sc(=O)n3n2CCCC3)c(F)cc1Cl`, the AC50 was 1.82 µM (active) in assay [2], 0.0125 µM (active) in assay [3] and 2.48 µM (active) in [6]. In addition, the outcome in assay [9] and in assay [5] was inactive.
As for `CC(=O)S[C@@H]1CC2=CC(=O)CC[C@]2(C)[C@H]2CC[C@@]3(C)[C@@H](CC[C@@]34CCC(=O)O4)[C@H]12`, the AC50 in [3] is 38.3 µM (active).
